We go through 7 sequences from publication PMC11006913.

Substitutions are numbered along the chain they refer to.

Common to all, as to test: PBM; 200 nM protein, PBS
Conditions in all cases: dsDNA, one strand shown

Assay [1] has as its target T1, PAX4 (Homo sapiens, UniProt O43316 9-242, R200K).
T1 sequence: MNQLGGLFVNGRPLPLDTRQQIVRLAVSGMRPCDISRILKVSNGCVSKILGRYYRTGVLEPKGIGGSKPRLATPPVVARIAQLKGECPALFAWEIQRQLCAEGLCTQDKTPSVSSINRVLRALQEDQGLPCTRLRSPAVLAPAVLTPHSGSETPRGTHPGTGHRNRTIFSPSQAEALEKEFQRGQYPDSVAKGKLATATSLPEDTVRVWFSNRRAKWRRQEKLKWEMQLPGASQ

Assay [2] has as its target T2, PAX4 (Homo sapiens, UniProt O43316 9-242).
T2 sequence: T1 sequence with K192R

Assay [3] has as its target T3, PAX4 (Homo sapiens, UniProt O43316 9-242, R200Q).
T3 sequence: T1 sequence with K192Q

For assay [4], the target named is T4, PAX4 (Homo sapiens, UniProt O43316 9-242, F177V).
T4 sequence: T1 sequence with F169V, K192R

Assay [5] concerns the target HOXA2 (Homo sapiens, UniProt O43364 129-215, R185T).
Assay [6] concerns the target HOXA2 (Homo sapiens, UniProt O43364 129-215, R185K).
For assay [7], the target named is T5, PAX4 (Homo sapiens, UniProt O43316 9-242, F177Y).
T5 sequence: T1 sequence with F169Y, K192R

The target of assay [8] is T6, PAX4 (Homo sapiens, UniProt O43316 9-242, R227W).
T6 sequence: T1 sequence with K192R, R219W

Assay [9] addresses HOXA2 (Homo sapiens, UniProt O43364 129-215, Y150S).
For assay [10], the target named is HOXA2 (Homo sapiens, UniProt O43364 129-215).
Sequence of HOXA2 (Homo sapiens, UniProt O43364 129-215) (O43364 129-215): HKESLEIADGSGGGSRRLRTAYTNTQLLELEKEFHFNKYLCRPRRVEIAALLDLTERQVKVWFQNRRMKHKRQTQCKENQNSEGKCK
The next assay deals with PITX2 (Homo sapiens, UniProt Q99697 72-157).
The target in assay [11] is T7, NKX2-6 (Homo sapiens, UniProt A6NCS4 118-204).
T7 sequence: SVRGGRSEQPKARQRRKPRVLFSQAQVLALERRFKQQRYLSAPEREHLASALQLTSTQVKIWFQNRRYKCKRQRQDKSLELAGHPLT

Assay [12] deals with T8, NKX2-6 (Homo sapiens, UniProt A6NCS4 118-204, F151L).
T8 sequence: T7 sequence with F34L

Assay [13] deals with MSX2 (Homo sapiens, UniProt P35548 130-214, R199I).
Sequence of MSX2 (Homo sapiens, UniProt P35548 130-214, R199I) (P35548 130-214 R199I): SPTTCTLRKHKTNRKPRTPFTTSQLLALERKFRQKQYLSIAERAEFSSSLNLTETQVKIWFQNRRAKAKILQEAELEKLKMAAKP
Assay [14] has as its target MSX2 (Homo sapiens, UniProt P35548 130-214).
Assay [15] addresses MSX2 (Homo sapiens, UniProt P35548 130-214, F161Y).
Assay [16] concerns the target HOXD13 (Homo sapiens, UniProt P35453 263-343, T313R).
Assay [17] concerns the target HOXD13 (Homo sapiens, UniProt P35453 263-343).
Assay [18] addresses HOXD13 (Homo sapiens, UniProt P35453 263-343, T313A).

Sequence of HOXA2 (Homo sapiens, UniProt O43364 129-215, Y150S) (O43364 129-215 Y150S): as the sequence (O43364 129-215) above, with Y22S counted along it
Sequence of HOXA2 (Homo sapiens, UniProt O43364 129-215, R185T) (O43364 129-215 R185T): as the sequence (O43364 129-215) above, with R57T counted along it
Sequence of HOXA2 (Homo sapiens, UniProt O43364 129-215, R185K) (O43364 129-215 R185K): as the sequence (O43364 129-215) above, with R57K counted along it
Sequence of MSX2 (Homo sapiens, UniProt P35548 130-214, F161Y) (P35548 130-214 F161Y): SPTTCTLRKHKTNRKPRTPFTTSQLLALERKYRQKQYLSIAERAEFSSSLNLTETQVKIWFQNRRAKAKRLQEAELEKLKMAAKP
Sequence of HOXD13 (Homo sapiens, UniProt P35453 263-343, T313A) (P35453 263-343 T313A): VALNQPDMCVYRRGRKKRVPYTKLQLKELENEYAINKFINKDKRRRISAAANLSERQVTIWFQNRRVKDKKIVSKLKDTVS
Sequence of HOXD13 (Homo sapiens, UniProt P35453 263-343, T313R) (P35453 263-343 T313R): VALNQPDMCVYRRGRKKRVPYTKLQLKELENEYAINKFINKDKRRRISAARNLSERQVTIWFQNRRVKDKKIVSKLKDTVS
Sequence of MSX2 (Homo sapiens, UniProt P35548 130-214) (P35548 130-214): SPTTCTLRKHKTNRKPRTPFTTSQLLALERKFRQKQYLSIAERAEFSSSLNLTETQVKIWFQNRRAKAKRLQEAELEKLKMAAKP
Sequence of HOXD13 (Homo sapiens, UniProt P35453 263-343) (P35453 263-343): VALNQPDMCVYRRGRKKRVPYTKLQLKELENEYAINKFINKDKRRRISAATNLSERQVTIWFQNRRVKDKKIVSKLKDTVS

Take CATTTAAC: the binding signal is 10.7 upbm affinity estimate (log intensity, higher = more binding, comparable within an allelic series) with PAX4 [1]; 10.9 upbm affinity estimate (log intensity, higher = more binding, comparable within an allelic series) with PAX4 [2]; 10.8 upbm affinity estimate (log intensity, higher = more binding, comparable within an allelic series) with PAX4 [3]; 10.2 upbm affinity estimate (log intensity, higher = more binding, comparable within an allelic series) with PAX4 [4].

For CGGGGCGC, the binding signal with PAX4 [1] was 9.09 upbm affinity estimate (log intensity, higher = more binding, comparable within an allelic series); with PAX4 [2], 9 upbm affinity estimate (log intensity, higher = more binding, comparable within an allelic series); in the assay with HOXA2 [5], 7.19 upbm affinity estimate (log intensity, higher = more binding, comparable within an allelic series); in the assay with PAX4 [3] it was 8.96 upbm affinity estimate (log intensity, higher = more binding, comparable within an allelic series); with HOXA2 [6], 9.85 upbm affinity estimate (log intensity, higher = more binding, comparable within an allelic series); with PAX4 [4], 8.91 upbm affinity estimate (log intensity, higher = more binding, comparable within an allelic series). Besides, the binding signal was 9.04 upbm affinity estimate (log intensity, higher = more binding, comparable within an allelic series) in the assay with PAX4 [7]; 9.06 upbm affinity estimate (log intensity, higher = more binding, comparable within an allelic series) in the assay with PAX4 [8]; 10.3 upbm affinity estimate (log intensity, higher = more binding, comparable within an allelic series) with HOXA2 [9]; 7.21 upbm affinity estimate (log intensity, higher = more binding, comparable within an allelic series) with HOXA2 [10].

Consider TGAATTAA, for which the binding signal is 11.8 upbm affinity estimate (log intensity, higher = more binding, comparable within an allelic series) with PAX4 [1]; 12.3 upbm affinity estimate (log intensity, higher = more binding, comparable within an allelic series) with PAX4 [2]; 11.1 upbm affinity estimate (log intensity, higher = more binding, comparable within an allelic series) with HOXA2 [5]; 11.9 upbm affinity estimate (log intensity, higher = more binding, comparable within an allelic series) with PAX4 [3]; 11.2 upbm affinity estimate (log intensity, higher = more binding, comparable within an allelic series) with PITX2; 12.5 upbm affinity estimate (log intensity, higher = more binding, comparable within an allelic series) with HOXA2 [6]. The binding signal with PAX4 [4] is 10.6 upbm affinity estimate (log intensity, higher = more binding, comparable within an allelic series); with PAX4 [7] it was 11.1 upbm affinity estimate (log intensity, higher = more binding, comparable within an allelic series); with HOXA2 [9] it was 10.8 upbm affinity estimate (log intensity, higher = more binding, comparable within an allelic series); with HOXA2 [10] it was 11.1 upbm affinity estimate (log intensity, higher = more binding, comparable within an allelic series).

Take CCAGGAGC: the binding signal with PAX4 [1] is 9.4 upbm affinity estimate (log intensity, higher = more binding, comparable within an allelic series); in the assay with PAX4 [2], 9.35 upbm affinity estimate (log intensity, higher = more binding, comparable within an allelic series); in the assay with NKX2-6 [11], 9.22 upbm affinity estimate (log intensity, higher = more binding, comparable within an allelic series); with PAX4 [3], 9.51 upbm affinity estimate (log intensity, higher = more binding, comparable within an allelic series); with PAX4 [4], 9.26 upbm affinity estimate (log intensity, higher = more binding, comparable within an allelic series); with PAX4 [7] it was 9.24 upbm affinity estimate (log intensity, higher = more binding, comparable within an allelic series). Further, the binding signal with NKX2-6 [12] is 9.26 upbm affinity estimate (log intensity, higher = more binding, comparable within an allelic series); in the assay with PAX4 [8], 9.32 upbm affinity estimate (log intensity, higher = more binding, comparable within an allelic series).

On to CCGGGGGA, for which the binding signal was 9.19 upbm affinity estimate (log intensity, higher = more binding, comparable within an allelic series) in the assay with PAX4 [1]; 9.35 upbm affinity estimate (log intensity, higher = more binding, comparable within an allelic series) in the assay with PAX4 [2]; 9.52 upbm affinity estimate (log intensity, higher = more binding, comparable within an allelic series) with MSX2 [13]; 9.16 upbm affinity estimate (log intensity, higher = more binding, comparable within an allelic series) in the assay with PAX4 [3]; 9.14 upbm affinity estimate (log intensity, higher = more binding, comparable within an allelic series) with PAX4 [4]; 9.61 upbm affinity estimate (log intensity, higher = more binding, comparable within an allelic series) with MSX2 [14]. In addition, the binding signal in the assay with PAX4 [7] is 9.09 upbm affinity estimate (log intensity, higher = more binding, comparable within an allelic series); in the assay with MSX2 [15] it was 9.5 upbm affinity estimate (log intensity, higher = more binding, comparable within an allelic series); with PAX4 [8], 9.22 upbm affinity estimate (log intensity, higher = more binding, comparable within an allelic series).

For TAAAGTAA, the binding signal in the assay with PAX4 [1] was 10.7 upbm affinity estimate (log intensity, higher = more binding, comparable within an allelic series); with PAX4 [2], 10.9 upbm affinity estimate (log intensity, higher = more binding, comparable within an allelic series); with PAX4 [3] it was 10.8 upbm affinity estimate (log intensity, higher = more binding, comparable within an allelic series).

CGGCGTCA: the binding signal with PAX4 [1] is 9.36 upbm affinity estimate (log intensity, higher = more binding, comparable within an allelic series); with PAX4 [2], 9.43 upbm affinity estimate (log intensity, higher = more binding, comparable within an allelic series); in the assay with HOXD13 [16], 9.54 upbm affinity estimate (log intensity, higher = more binding, comparable within an allelic series); with PAX4 [3], 9.37 upbm affinity estimate (log intensity, higher = more binding, comparable within an allelic series); in the assay with PITX2, 8.08 upbm affinity estimate (log intensity, higher = more binding, comparable within an allelic series); in the assay with HOXD13 [17] it was 9.49 upbm affinity estimate (log intensity, higher = more binding, comparable within an allelic series). The binding signal with PAX4 [4] is 9.21 upbm affinity estimate (log intensity, higher = more binding, comparable within an allelic series); with PAX4 [7] it was 9.24 upbm affinity estimate (log intensity, higher = more binding, comparable within an allelic series); with HOXD13 [18], 9.61 upbm affinity estimate (log intensity, higher = more binding, comparable within an allelic series); in the assay with PAX4 [8], 9.35 upbm affinity estimate (log intensity, higher = more binding, comparable within an allelic series).
